Structures are written as SMILES. Inconclusive results are not listed. Where a call stands in place of a potency, no number is given. Active and inactive are the calls of the source. Calls come from the whole dose curve; as a rule, active = well fitted cell-killing curve with a large enough effect; inconclusive = small, poorly fitted or top-dose-only effect, or effect the other way; inactive = no such curve, though single readings can be large or run the other way.
Potency is the fitted concentration of half-maximal effect.

The assay in a line: Viability qHTS for spleen associated tyrosine kinase inhibitor (SYKi) naive MV4-11 cells (AID 1963823). Note: nearly all actives have a fitted effect of over 40% in size. As to conditions: MV4-11 AML viability, CellTiter-Glo luminescence, 72 h; series mostly up to 45 µM. In short, it runs like this: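 Read-out: CellTiter-Glo luminescence. Exposure: 72 hr, 37 C, 5% CO2, 95% humidity. Cells: MV4-11 without SYK inhibitor history, 500/well, qHTS format.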
Background: qHTS replaces the single test concentration by a dilution series.
Take `C[C@@H]1CCC2C(C)(C)[C@H](O)[C@H](O)C[C@]2(C)[C@@]12Cc1c(O)cc3c(c1O2)CN(CCCC(=O)O)C3=O` (some centres not stated): the Potency result was “inactive”.

With `CC(C)(O)c1ccc2c(c1)C(O)CC1C(C)(C(=O)O)CCCC21C` (configuration not stated), the Potency result was “inactive”.

Take `O=C(O)c1ccncc1Nc1nn(CCN2CCC(F)(F)CC2)c2ccc(F)cc12`: the Potency entry was “inactive”.

For `CC1OC(OCC2OC(OC3CCC4(C)C(CCC5(C)C4CC=C4C6CC(C)(C)CCC6(C(=O)OC6OC(CO)C(O)C(O)C6O)CCC45C)C3(C)CO)C(O)C(O)C2O)C(O)C(O)C1O` (configuration not stated), the viability (% of control) was 79.6% [at 9.25 µM] (inactive).

As to `CC#CCn1c(N2CCCC(N)C2)nc2c1c(=O)n(Cc1nc(C)c3ccccc3n1)c(=O)n2C` (configuration not stated), the Potency result is “inactive”.

As for `C=CC(C)(CC/C=C(\C)C(=O)OC[C@H]1O[C@@H](OC(C)(C=C)CC/C=C(\C)C(=O)O[C@H]2[C@H](O)[C@@H](O)[C@H](OC(C)(C=C)CC/C=C(\C)C(=O)O)O[C@@H]2CO)[C@H](O)[C@@H](O)[C@@H]1O)O[C@@H]1O[C@H](CO)[C@@H](O)[C@H](O)[C@H]1O` (some centres not stated), the viability (% of control) is 81.1% [at 9.25 µM] (inactive).

For `COC(=O)CCC(=O)OC[C@]1(C)CCC[C@@]2(C)C3CC[C@]4(C)C=CC3(CCC12)C4` (some centres not stated), the Potency entry was “inactive”.

`C=C1[C@H](OC(C)=O)[C@H]2[C@@H](OC(C)=O)[C@](C)(OC(C)=O)C[C@]2(OC(C)=O)C(=O)[C@H](C)/C=C/C(C)(C)C(=O)[C@H](OC(=O)C(C)C)[C@H]1OC(C)=O`: the Potency entry is “inactive”.

Regarding `CCCC(=O)c1cc(O)c(O)cc1O`, the Potency result was “inactive”.

As for `CC1(C)C(=O)N2c3ccccc3[C@]3(CC(n4cnc5ccccc5c4=O)C(=O)O3)[C@H]2N1O` (some centres not stated), the Potency result was “inactive”.

Regarding `NC(=O)c1ccc(F)c2c1C[C@@H](N(C1CCC1)C1CCC1)CO2`, the Potency result was “inactive”.

Regarding `O=C(N[C@H]1CCN(C(=O)c2cc(C(F)(F)F)cc(C(F)(F)F)c2)[C@H](Cc2ccc(Cl)cc2)C1)c1ccnc2ccccc12`, the Potency is 8.93 µM (active).

Take `CCCCOc1ccc(-c2cncc(C(=O)NCc3cccnc3N3CCOCC3)c2)cc1Cl`: the Potency was 18.4 µM (active).

On to `CC1(C)CCC[C@@]2(C)[C@H]1[C@H](O)C=C1COC(=O)[C@@]12O`, for which the Potency entry was “inactive”.

Consider `C[C@@H]1O[C@@H](O[C@H]2[C@H](O[C@H]3CC[C@@]4(C)C(CC[C@]5(C)C4CC=C4[C@@H]6CC(C)(C)CC[C@]6(C(=O)O[C@@H]6OC[C@H](O)[C@H](O)[C@H]6O[C@@H]6O[C@@H](C)[C@H](O[C@@H]7O[C@H](CO)[C@@H](O)[C@H](O)[C@H]7O)[C@H](O)[C@H]6O)[C@H](O)C[C@]45C)C3(C)C)O[C@H](CO)[C@@H](O[C@@H]3OC[C@@H](O)[C@H](O)[C@H]3O)[C@@H]2O)[C@H](O)[C@H](O)[C@H]1O` (some centres not stated), for which the viability (% of control) was 79.8% [at 9.25 µM] (inactive).

As to `C/C=C/C=C/C=C/C(=O)O[C@@H]1C=C(CO)[C@](O)(CO)[C@@]2(C)CCCC(C)(C)[C@H]12`, the Potency was 16.1 µM (active).

For the compound `C/C=C1\[C@H](O[C@@H]2O[C@H](CO)[C@@H](O)[C@H](O)[C@H]2O)OC=C(C(=O)O)[C@H]1CC(=O)OCCc1ccc(O)cc1`, the Potency entry was “inactive”.

In the case of `C[C@@H]1N[C@H]2N(C1=O)c1ccccc1[C@@]2(O)C[C@@H]1C(=O)N[C@@H](C)c2nc3ccccc3c(=O)n21`, the Potency result is “inactive”.

In the case of `C[C@@H]1O[C@@H](OC[C@H]2O[C@@H](OCC3CCC4CC3C4(C)C)[C@H](O)[C@@H](O)[C@@H]2O)[C@H](O)[C@H](O)[C@H]1O` (some centres not stated), the Potency result is “inactive”.

In the case of `Cc1csc(N(C(=O)CSc2ccc(-c3ccccc3)nn2)C2CC2)n1`, the Potency entry was “inactive”.

With `COc1cccc2cc3c(c(O[C@@H]4O[C@H](CO[C@@H]5O[C@H](CO)[C@@H](O)[C@H](O)[C@H]5O)[C@@H](O)[C@H](O)[C@H]4O)c12)C(C)OC3=O` (some centres not stated), the Potency entry was “inactive”.

Consider `COC(=O)c1sccc1S(=O)(=O)Nc1ccc(Nc2ccccc2)cc1OC`, for which the Potency was 5.17 µM (active).

With `COC(=O)C[C@@H]1C(C(=O)O)=CO[C@@H](O[C@@H]2O[C@H](CO)[C@@H](O)[C@H](O)[C@H]2O)/C1=C\COC(=O)/C=C\c1ccccc1`, the Potency result was “inactive”.

In the case of `CC(=O)/C=C/C1(O)C(C)(C)CC(O)CC1(C)O` (configuration not stated), the Potency entry was “inactive”.

Regarding `COc1cc(Nc2ccc([N+](=O)[O-])cc2C(=O)O)cc2ccccc12`, the Potency result was “inactive”.

With `C=C1C(=O)OC2CC(C)C(CCC(C)=O)=CCC12` (configuration not stated), the Potency was 8.2 µM (active).

As to `COc1ccc(CCN(C)CCCC(C#N)(c2cc(OC)c(OC)c(OC)c2)C(C)C)cc1OC` (configuration not stated), the Potency was 23.7 µM (active).

Values taken from PubChem BioAssay (NCATS).
